# PubChem BioAssay (Tox21)
# Values joined by “and” are separate entries in the source; they are usually repeats but may differ in a detail not shown here. Identical values can stand only once. Inconclusive results are not listed. Entries that show only a call come without a potency. Values without a mark were called inactive. Active and inactive are the calls of the source. Calls follow the shape of the full dose curve.
# Assay: qHTS assay for small molecule agonists of the p53 signaling pathway (AID 651631); also: nearly all actives have a fitted effect of over 15% in size
# Conditions: HCT-116 p53RE-bla reporter, beta-lactamase FRET ratio, 16 h; series mostly up to 73.3 µM; activation: at the top concentration
# In short: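 p53RE-bla HCT-116 cells; compounds 16 h, 37 °C; LiveBLAzer B/G FRET substrate 2 h RT; fluorescence intensity read-out, qHTS format.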
# Potency is read from the fitted curve at half-maximal effect.
Structure (SMILES),Potency,activation
Cc1ccccc1Cl,inactive,–
CCCCCCC(=O)O,inactive,–
COc1ccccc1[N+](=O)[O-],–,-2.29%
Cc1ccccc1C=O,inactive,–
Nc1cccc(C(F)(F)F)c1,–,-2.89% [at 95.1 µM]
CCCOC(=O)NCCCN(C)C,–,0.403%
COc1ccc(N)c(OC)c1,inactive,–
Nc1nc(N)c2nc(-c3ccccc3)c(N)nc2n1,26.6 µM (active) and 15.5 µM (active) and 34.4 µM (active),–
Cc1ccc(Cl)cc1,inactive,–
CC/C=C(\C(=O)N[C@@H]1C(=O)N2C(C(=O)OCOC(=O)C(C)(C)C)=C(COC(N)=O)CS[C@H]12)c1csc(N)n1,inactive,–
CC(C)=CCC/C(C)=C/C=O,inactive,–
Cc1nnc(NS(=O)(=O)c2ccc(N)cc2)s1,inactive,–
CC(=O)OCc1ccc2c(c1)OCO2,inactive,–
NC(=O)NC(N)=O,inactive,–
CC(=O)c1nccs1,inactive,–
OCc1ccc(Cl)cc1Cl,–,-2.66%
CC1(C)C(=O)N(Cl)C(=O)N1Cl,–,-2.49%
CCc1cccc(CC)c1N,–,-1.97% [at 95.1 µM]
O=C(O)Cc1c[nH]c2ccccc12,inactive,–
NC(=O)c1ncn([C@@H]2O[C@H](CO)[C@@H](O)[C@H]2O)n1,13.3 µM (active) and 64.4 µM (active),–
CCCN(CCC)C(=O)SCC,–,2.14% [at 95.1 µM]
CCOC(=O)CC(=O)OCC,inactive,–
CCCCCCCCCCCCCC(=O)O,inactive,–
CCCCCCCC(=O)O,inactive,–
O=C(c1ccccc1)c1ccc(O)c(O)c1O,inactive,–
O=[N+]([O-])c1ccccc1C(F)(F)F,inactive,–
COc1ccc([C@@H]2CC(=O)c3c(O)cc(O[C@@H]4O[C@H](CO[C@@H]5O[C@@H](C)[C@H](O)[C@@H](O)[C@H]5O)[C@@H](O)[C@H](O)[C@H]4O)cc3O2)cc1OC,inactive,–
